Assay outcomes deposited in PubChem BioAssay by National Center for Advancing Translational Sciences (NCATS).
Sampled rows, rich in hits. Any-hit rate of the full collection: about 2.2%.
FBPA Giardia inh = inhibitors of Giardia lamblia fructose-1,6-bisphosphate aldolase. A8B2U2. purified Giardia FBPA. Potency, µM (titrated, usually from 59.6 µM), without a hit: at the highest dose activity, negative = inhibition, hits mostly inhibitors. 290,000 tested, 0.71% active; active = well fitted inhibition curve with a large enough effect; inconclusive = small, poorly fitted or top-dose-only effect, or effect the other way; also: nearly all actives have a fitted effect of over 55% in size
Target sequence (A8B2U2 whole entry, looked up): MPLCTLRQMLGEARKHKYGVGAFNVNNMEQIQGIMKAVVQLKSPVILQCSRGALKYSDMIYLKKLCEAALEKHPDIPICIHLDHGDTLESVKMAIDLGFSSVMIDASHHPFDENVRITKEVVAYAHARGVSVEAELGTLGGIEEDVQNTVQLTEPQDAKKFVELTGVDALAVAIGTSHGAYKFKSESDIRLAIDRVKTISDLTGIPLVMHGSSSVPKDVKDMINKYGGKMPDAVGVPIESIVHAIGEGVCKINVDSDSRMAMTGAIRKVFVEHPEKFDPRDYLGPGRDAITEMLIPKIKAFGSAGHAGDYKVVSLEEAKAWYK
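Giardia FBPA (40 nM reagent) was preincubated 10 min at RT with compound (up to 57.5 uM final), then substrate plus GAPDH/TPI/NAD/arsenate coupling system with diaphorase/resazurin was added; resorufin fluorescence (525/598 nm) was read after 20 min.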
Vaccinia mCherry = vaccinia inhibition (mCherry reporter). Vaccinia virus mCherry reporter infection, fluorescence. Potency, µM (doses to about 36.5 µM), inactives show top-dose activity change, negative = inhibition, hits mostly inhibitors. 310,000 tested, 0.63% active; calls by dose curve; tested in A549 cells; also: nearly all actives have a fitted effect of over 35% in size
VACV Venus inh = inhibitors of vaccinia virus (Venus reporter); 330,000 tested, 0.46% active; Potency, µM (highest dose often 36.5 µM), for inactives: top-dose activity change, negative = inhibition, usual class: inhibitors; AID 720580; Vaccinia virus Venus reporter expression, fluorescence; calls by dose curve; tested in A549 cells; also: nearly all actives have a fitted effect of over 30% in size
FMDV antiviral = antivirals against foot and mouth disease virus; Potency, µM (series often up to 57.9 µM), without a hit: at the highest dose activity change, negative = inhibition, most hits filed as inhibitors; AID 1159524; 410,000 tested, 1.2% active; FMDV antiviral cell-based qHTS; calls by dose curve; tested in HEK293T cells; also: read-out not given here; nearly all actives have a fitted effect of over 45% in size
* marks the source's active call; other numbers are inactive results; i = inactive; ? = inconclusive; / = no result given. % is scaled to controls: 0 for no effect and ±100 for the full control effect; potency is read from the fitted curve at half-maximal effect.

SMILES	FBPA Giardia inh	Vaccinia mCherry	VACV Venus inh	FMDV antiviral
CCOC(=O)c1cnc2c(OC)cccc2c1N1CCN(c2ccccn2)CC1	-5%	-17%	-21%	32µM*
CC(C)CCCCCCCCCCCCC(=O)NCC(=O)NC1C(C)OC(Nc2ncnc3nc[nH]c23)C(O)C1O (configuration not stated)	/	?	2µM*	?
O=C(/C=C/c1ccccc1Cl)c1cccnc1	-1%	/	-15%	14µM*
CCOc1cc(N2CCOCC2)c(OCC)cc1NC(=O)C(C)C	?	-12%	-10%	-8%
CCOc1cc2[nH]c(=O)n(CCC(=O)N3CCN(c4ccccc4)CC3)c(=O)c2cc1OCC	/	-14%	-5%	-21%
COc1ccc(NC(=O)C(Cl)=C(Cl)Cl)cn1	-12%	-15%	-3%	-7%
Nn1c(-c2cccc(Br)c2)n[nH]c1=S	-6%	/	-22%	-4%
Cc1cccc(N2C(N)=C(C#N)C(C#N)(C#N)C2c2ccccc2)c1 (configuration not stated)	-7%	/	1%	40µM*
N/C(=N\OC(=O)c1ccc([N+](=O)[O-])cc1Cl)c1ccccn1	21%	2.8µM*	?	16µM*
O=C1C=C(N2CCOCC2)c2ccccc2C1=O	?	?	11µM*	?
COc1ccc([N+](=O)[O-])cc1Nc1c2ccccc2nc2ccccc12	-2%	/	/	32µM*
COc1ccccc1N(C)S(=O)(=O)c1ccc(C(=O)Nc2nc(C)cs2)cc1	-8%	/	/	28µM*
Cc1c2ccncc2cc2c1[nH]c1ccccc12	/	16µM*	10µM*	4%
Nc1nc2ncc(=O)[nH]c2c(=O)[nH]1	-26%	i	0%	1%
Cc1ccc(C(=O)Nc2cccc(-c3nc(CNC(=O)c4cccc(C)c4C)c(C)o3)c2)s1	/	?	-24%	-25%
COC(=O)c1c(C)nn(-c2ccc(OC(F)(F)F)cc2)c1-c1snnc1C	-3%	-12%	-18%	35µM*
COc1cc2c(NC3CCN(C(C)C)CC3)nc(N3CCCN(C)CC3)nc2cc1OCCCN1CCCC1	/	0.89µM*	1µM*	/
Cc1ccc(Cl)cc1NC(=O)CC(O)(C(F)(F)F)C(F)(F)F	1%	?	28µM*	/
O=C(O)c1ccc(N=Nc2c(O)ccc3ncccc23)cc1	?	-26%	?	5.6µM*
CCc1nnc(NC(=O)c2nc(S(=O)(=O)Cc3ccc(C)cc3)ncc2Cl)s1	/	-8%	-13%	28µM*
O=C(/C=C/c1cccc([N+](=O)[O-])c1)c1ccc([N+](=O)[O-])o1	/	?	13µM*	?
Cc1ccc(C(=O)N2CCOc3ccc(CN4CCN(Cc5ccccn5)CC4)cc3C2)cc1	/	-6%	-3%	7%
CCCCCCOc1ccc(/C=C/C(=O)Nc2sc3c(c2C(=O)OC)CCC3)cc1OC	/	-27%	-13%	14µM*
COC(=O)c1ccc(NC(=O)CCc2nnc3ccc(N4CCC5(CC4)OCCO5)nn23)cc1	-1%	-10%	-1%	28µM*
CCCCCc1c(-c2cccc(OC)c2)ncn1CCc1ccccc1OC	/	-22%	-23%	28µM*
SMILES	FBPA Giardia inh	Vaccinia mCherry	VACV Venus inh	FMDV antiviral
O=C(Nc1nc2ccc(F)cc2s1)C1=COCCO1	/	-6%	-18%	?
CSCC[C@H](NC(=O)CN)C(=O)N[C@@H](CC(=O)O)C(=O)N[C@@H](CO)C(=O)N[C@@H](CC(C)C)C(=O)N[C@@H](C)C(=O)N[C@@H](Cc1ccccc1)C(=O)N[C@@H](CO)C(=O)NCC(=O)NCC(=O)N[C@@H](CC(C)C)C(N)=O	5%	/	/	/
CCN1C(=O)NC(=O)/C(=C\c2cn(CC(=O)N3CCCC3)c3ccccc23)C1=O	-5%	-4%	-5%	-9%
Nc1ccc2nc(-c3ccccc3)sc2c1	-11%	-24%	-12%	10µM*
Cc1ccc(NC(=S)N2CCN(Cc3ccccc3)CC2)cc1	2%	-28%	-17%	14%
Cc1ccccc1C1(CC(=O)N2CC3(C)CC2CC(C)(C)C3)CC(=O)N(Cc2cccnc2)C1=O (configuration not stated)	/	-15%	-11%	12%
CCOc1cc(C=C(C(=O)OC)C(=O)OC)ccc1OCc1ccc([N+](=O)[O-])cc1	-7%	/	10µM*	?
CCOc1ccccc1N(CC)C(=O)Cn1ncc2c([nH]c3ccccc32)c1=O	/	-2%	-8%	?
C[Si](C)(C)C#Cc1ccccc1NC(=S)Nc1ccccc1	-13%	/	/	/
COc1cccc(/C=N/Nc2ccnc(=O)[nH]2)c1O	-10%	0.79µM*	?	-11%
CCOC(=O)C1=C(O)c2ccccc2C(=O)/C1=C\c1ccc(C)cc1	?	448%	i	28µM*
COc1ccc(NC(=O)c2c(NCc3cccs3)sc3c2CCCCC3)c(OC)c1	/	-16%	0%	16%
O=C(c1ccc(C(F)(F)F)cc1)N(Cc1cc2ccc(F)cc2nc1N1CCOCC1)C1CC1	/	-5%	-1%	2%
CCC(C)c1cc([N+](=O)[O-])cc([N+](=O)[O-])c1OC(=O)OC(C)C (configuration not stated)	-18%	/	/	/
NC(=NC1CCCCC1)c1ccc(Cl)cc1	0%	i	-13%	1.4µM*
CC(C)(C)c1ccc(/C=N/Nc2cccc(C(=O)O)c2)cc1	-2%	/	/	45µM*
Cc1ccnn1CC(=O)N1CCOc2c(cc(-c3ncc(C(F)(F)F)cc3Cl)cc2OCC2CCCO2)C1 (configuration not stated)	/	-7%	-4%	6%
NS(=O)(=O)c1ccc(N/N=C/c2ccc(O)c(O)c2O)c([N+](=O)[O-])c1	7.9µM*	?	-4%	8%
COc1ccc2c(c1)/C(=C/c1cnc[nH]1)C(=O)N2	10%	3.5µM*	7.1µM*	15%
O=C(Nc1cccnc1Cl)c1cnn2c1NC(=C1CC1)C=C2C(F)F	/	-18%	-21%	/
COc1cc2c(NC3CCN(C)CC3)nc(N3CCCN(C)CC3)nc2cc1OCCOCCN(C)C	/	-23%	-20%	/
Cc1ccc(-n2c(C)cc(/C=c3/sc4nc5ccccc5n4c3=O)c2C)cc1	3%	/	2%	1µM*
COc1cc(C(=O)NC(c2ccc(Cl)cc2)c2cc(Cl)c3cccnc3c2O)cc(OC)c1OC (configuration not stated)	/	16µM*	?	-22%
COC(=O)c1ccc(N2CCC(c3cc(-c4ccc(OC)cc4)n[nH]3)CC2)c([N+](=O)[O-])c1	-3%	/	/	?
CCOC(=O)c1ccccc1OCc1cc(C2Nc3ccccc3C(=O)N2c2cccc3ccccc23)ccc1OC (configuration not stated)	/	38%	-3%	/
COc1cc(C(=O)OCC(=O)Nc2ccc(OC(F)F)cc2)cc(OC)c1OC	7%	i	-9%	0%
COc1ccc(N(C(=O)CCl)C(C(=O)NCCc2ccccc2)c2cccs2)cc1 (configuration not stated)	-2%	-21%	?	16µM*
Cc1nc2cnc(Nc3ccccc3)nc2n(CCc2ccccc2)c1=O	9%	/	/	-6%
O=C(C[n+]1ccccc1)N/N=C/c1ccc(C(=O)O)cc1	/	/	/	-20%
